# From PubChem BioAssay (Tox21)
# Values without a mark were called inactive. Results filed as inconclusive are left out. A call without a number means that no potency is given here. Calls of active or inactive are those of the source. The call rests on the fitted dose curve; in most records, active means well fitted curve in the direction sought with a large enough effect in the repeat runs; inconclusive means weak or mixed curves; inactive means no such curve, though single readings can be large; an effect the other way counts as inactive or inconclusive.
# Legend:
# [1] = Caspase-3/7 induction in CHO-K1 cells by small molecules, qHTS assay (AID 1346980); further: nearly all actives have a fitted effect of over 15% in size
# How it was run: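 Luminescent Caspase-Glo 3/7 read (30min, room temperature) quantified apoptosis induction. Cells were wild-type CHO-K1, treated with compound for 17hr at 37 C and 5% CO2.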
# [2] = biological target: Nuclear receptor subfamily 1 group I member 2 (Homo sapiens) (UniProt O75469); assay: Human pregnane X receptor (PXR) small molecule agonists, qHTS assay (AID 1346982); further: nearly all actives have a fitted effect of over 35% in size; further: potency means the concentration at half of the fitted maximal effect
# How it was run: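 PXR-Luc HepG2 cells (CYP3A4 promoter-driven luciferase) were seeded in medium with 5% charcoal-stripped FBS, left 5 hr at 37 C, then exposed to compounds in DMSO for 24 hr. Luminescence was read after ONE-Glo addition.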
# [3] = biological target: Nuclear receptor subfamily 1 group I member 2 (Rattus norvegicus) (UniProt Q9R1A7); assay: Rat pregnane X receptor (rPXR) activation by small molecules, qHTS assay (AID 1346983); details: rPXR luciferase reporter cells, One-Glo luminescence, 24 h; max activation: hits give high values; further: nearly all actives have a fitted effect of over 20% in size
# How it was run: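 Luminescent readout (One-Glo luciferase, 30 min room temperature) followed 24 hr compound treatment at 37 C of rPXR cells plated 2,000 per well and preincubated 5hr; qHTS format with compounds delivered in DMSO.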
# [4] = biological target: Nuclear receptor subfamily 1 group I member 2 (Homo sapiens) (UniProt O75469); assay: Human pregnane X receptor (PXR) activation by small molecules, qHTS assay (AID 1346985); further: nearly all actives have a fitted effect of over 40% in size; further: potency means the concentration at half of the fitted maximal effect
# How it was run: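 DPX-2 cells (HepG2 co-transfected with a PXR response element and a CYP3A4-promoter luciferase construct) were seeded at 2,000 per well, rested 5 hr at 37C, then exposed to DMSO-dissolved compounds for 24 hr. Activation was read as luciferase luminescence.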
# [5] = Caspase-3/7 induction in HepG2 cells by small molecules, qHTS assay (AID 1346978); further: nearly all actives have a fitted effect of over 15% in size
# How it was run: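 Caspase-3/7 induction was measured by Caspase-Glo 3/7 luminescence (30 min, room temperature) after a 17 hr compound exposure of wild-type HepG2 cells seeded at 2,000 per well and pre-incubated 5 hr.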
# [6] = Caspase-3/7 induction in HepG2 cells by small molecules, qHTS cell viability counter screen (AID 1346981); further: series mostly up to about 92 µM; nearly all actives have a fitted effect of over 30% in size
# How it was run: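 Wild-type HepG2 cells (2,000/well) were allowed to settle for 5 hr at 37 C, 5% CO2, then dosed with compounds in DMSO by pin transfer. After 16 hr at 37 C, CellTiter-Fluor was added and fluorescence read 1 hr later.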
# [7] = biological target: Cytochrome P450 2D6 (Homo sapiens) (UniProt P10635); assay: Cytochrome P450 Family 2 Subfamily D Member 6 (CYP2D6) small molecule antagonists: luciferase reporter qHTS assay (AID 1671196); further: nearly all actives have a fitted effect of over 50% in size; further: potency means the concentration at half of the fitted maximal effect
# How it was run: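 CYP2D6 enzyme–substrate mix was held with compound for 10 min at room temperature, then NADPH regeneration solution was added and the reaction ran 1 h at room temperature. Luciferin product was detected by luminescence after 20 min with detection reagent.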
# [8] = Caspase-3/7 induction in CHO-K1 cells by small molecules, qHTS cell viability counter screen (AID 1346979); further: potency means the concentration at half of the fitted maximal effect; nearly all actives have a fitted effect of over 35% in size
# How it was run: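 To flag cytotoxic compounds, treated CHO-K1 wild-type cells were given CellTiter-Fluor at 16hr and read fluorescently after 1hr at 37C; the caspase-3/7 luminescence was measured in these same wells.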
# [9] = biological target: Cytochrome P450 2C19 (Homo sapiens) (UniProt P33261); assay: Cytochrome P450 Family 2 Subfamily C Member 19 (CYP2C19) small molecule antagonists: luciferase reporter qHTS assay (AID 1671197); further: nearly all actives have a fitted effect of over 65% in size; further: potency means the concentration at half of the fitted maximal effect
# How it was run: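 Luminescent readout of CYP2C19 activity: luciferin product detected 20 min after adding detection reagent. Before that, compound and enzyme-substrate mix preincubated 10 min at room temperature; NADPH-regenerating system started a 1 h, 37C reaction. Ketoconazole as positive control.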
# [10] = biological target: Nuclear receptor subfamily 1 group I member 2 (Homo sapiens) (UniProt O75469); assay: CYP3A4 induction through human pregnane X receptor (PXR) by small molecules, qHTS assay (AID 1346984); further: nearly all actives have a fitted effect of over 40% in size
# How it was run: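 DPX-2 cells (HepG2 co-transfected with PXR and CYP3A4 promoter-luciferase) treated with compounds 24 h at 37C; luciferin-IPA CYP3A4 substrate 3uM final added for 3 h, then One-Glo; luminescence read. qHTS format.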
# Sequence of Nuclear receptor subfamily 1 group I member 2 (Rattus norvegicus) (Q9R1A7 whole entry, looked up): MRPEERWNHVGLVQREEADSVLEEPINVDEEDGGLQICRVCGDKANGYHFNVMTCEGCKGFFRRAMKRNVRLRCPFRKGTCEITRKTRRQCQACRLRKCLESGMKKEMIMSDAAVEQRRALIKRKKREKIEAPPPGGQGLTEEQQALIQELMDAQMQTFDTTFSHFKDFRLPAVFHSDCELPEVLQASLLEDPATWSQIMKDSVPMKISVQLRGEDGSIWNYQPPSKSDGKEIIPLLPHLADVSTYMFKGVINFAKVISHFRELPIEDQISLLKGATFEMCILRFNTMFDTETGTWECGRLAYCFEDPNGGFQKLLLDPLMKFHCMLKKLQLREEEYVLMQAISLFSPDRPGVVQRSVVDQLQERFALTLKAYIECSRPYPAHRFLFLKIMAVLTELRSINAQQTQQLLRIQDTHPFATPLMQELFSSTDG
# Sequence of Nuclear receptor subfamily 1 group I member 2 (Homo sapiens) (O75469 whole entry, looked up): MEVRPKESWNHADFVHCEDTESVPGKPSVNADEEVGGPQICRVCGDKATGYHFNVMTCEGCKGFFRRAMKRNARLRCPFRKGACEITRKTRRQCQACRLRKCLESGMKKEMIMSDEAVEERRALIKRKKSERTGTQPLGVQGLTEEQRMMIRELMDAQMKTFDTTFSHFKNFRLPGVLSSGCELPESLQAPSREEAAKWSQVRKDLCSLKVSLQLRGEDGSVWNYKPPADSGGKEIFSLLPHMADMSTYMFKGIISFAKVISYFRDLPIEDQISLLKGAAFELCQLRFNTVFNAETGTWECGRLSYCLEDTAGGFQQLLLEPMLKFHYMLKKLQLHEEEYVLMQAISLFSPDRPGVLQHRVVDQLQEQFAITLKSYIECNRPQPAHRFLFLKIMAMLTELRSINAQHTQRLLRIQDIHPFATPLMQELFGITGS
# Sequence of Cytochrome P450 2D6 (Homo sapiens) (P10635 whole entry, looked up): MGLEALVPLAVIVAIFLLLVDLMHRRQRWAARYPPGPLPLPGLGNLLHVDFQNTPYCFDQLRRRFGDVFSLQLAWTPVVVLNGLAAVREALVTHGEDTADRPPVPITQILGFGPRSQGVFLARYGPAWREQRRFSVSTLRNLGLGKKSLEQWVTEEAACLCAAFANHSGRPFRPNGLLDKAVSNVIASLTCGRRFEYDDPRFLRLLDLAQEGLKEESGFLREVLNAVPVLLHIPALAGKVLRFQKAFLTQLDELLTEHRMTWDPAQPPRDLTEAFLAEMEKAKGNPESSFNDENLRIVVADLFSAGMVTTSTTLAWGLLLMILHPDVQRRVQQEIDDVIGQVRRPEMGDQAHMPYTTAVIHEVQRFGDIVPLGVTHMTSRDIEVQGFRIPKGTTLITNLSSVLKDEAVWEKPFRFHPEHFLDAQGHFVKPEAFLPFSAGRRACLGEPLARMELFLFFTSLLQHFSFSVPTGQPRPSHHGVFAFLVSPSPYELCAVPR
# Sequence of Cytochrome P450 2C19 (Homo sapiens) (P33261 whole entry, looked up): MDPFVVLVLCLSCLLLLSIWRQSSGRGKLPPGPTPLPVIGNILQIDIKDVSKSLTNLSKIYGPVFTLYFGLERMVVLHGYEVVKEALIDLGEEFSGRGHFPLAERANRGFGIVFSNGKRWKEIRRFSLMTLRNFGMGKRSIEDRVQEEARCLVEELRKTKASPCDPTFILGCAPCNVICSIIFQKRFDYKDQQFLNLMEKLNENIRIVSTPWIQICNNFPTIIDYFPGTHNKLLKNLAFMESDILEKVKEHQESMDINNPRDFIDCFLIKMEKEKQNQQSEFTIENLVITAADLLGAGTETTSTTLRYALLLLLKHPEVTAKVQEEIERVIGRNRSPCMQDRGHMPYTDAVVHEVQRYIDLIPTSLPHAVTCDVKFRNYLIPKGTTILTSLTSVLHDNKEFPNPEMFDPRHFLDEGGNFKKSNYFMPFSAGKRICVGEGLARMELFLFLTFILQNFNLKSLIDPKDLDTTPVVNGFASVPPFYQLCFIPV
structure (smiles),measurement,setting,value
Clc1ccc2c(c1)CCc1cccnc1C2=C1CCNCC1,Potency,[1],inactive
same,Potency,[2],inactive
same,max activation,[3],-7.49%
same,Potency,[4],14.1 µM (active)
Nc1cc(C(=O)O)c(O)c(S(=O)(=O)O)c1,Potency,[5],inactive
same,Potency,[1],inactive
same,Potency,[6],inactive
same,Potency,[7],35.1 µM (active)
CCCCCCCCCCO[C@@H]1O[C@H](CO)[C@@H](O)[C@H](O)[C@H]1O,Potency,[5],inactive
same,Potency,[1],inactive
same,Potency,[6],inactive
same,Potency,[7],inactive
COC(=O)C1=C(C)NC(COC(N)=O)=C(C(=O)OC(C)C)C1c1cccc(Cl)c1Cl (configuration not stated),Potency,[8],13.3 µM (active)
same,Potency,[1],inactive
same,Potency,[9],15.5 µM (active)
CNCCCN1c2ccccc2CCc2ccccc21,Potency,[1],inactive
same,Potency,[2],inactive
same,max activation,[3],-1.95%
same,Potency,[10],inactive
same,Potency,[4],inactive
same,Potency,[9],inactive
CCN(CC)CCOC(=O)C(c1ccccc1)C1CCCCC1 (configuration not stated),Potency,[5],inactive
same,Potency,[1],inactive
same,Potency,[2],13.3 µM (active)
same,max activation,[3],1.58%
same,Potency,[10],inactive
same,Potency,[4],25.1 µM (active)
same,Potency,[7],1.1 µM (active)
CCCCCCCCCCCCCCCCCCOS(=O)(=O)O,Potency,[5],inactive
same,Potency,[1],inactive
same,Potency,[6],inactive
same,Potency,[7],inactive
